Measurements: PubChem BioAssay (Tox21)
A number with no mark means an inactive call. Calls of active or inactive are those of the source. The call rests on the fitted dose curve; in most records, active means well fitted curve in the direction sought with a large enough effect in the repeat runs; inconclusive means weak or mixed curves; inactive means flat fitted curve, though single readings scatter.

assay: qHTS assay to test for compound auto fluorescence at 460 nm (blue) in HEK293 cells (AID 720678); conditions: blue autofluorescence 405/460 nm; series mostly up to 91.3 µM; fluorescence, % of triamterene: at the top concentration
Outline: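 Auto fluorescence in the blue band was quantified as triamterene equivalency. HEK293 cells were seeded at 2,000/well, dosed after a 4-5 hr attachment, and kept overnight at 37C before the 405/460 nm reading.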
On the % scale 0 is the no-effect control and ±100 the full control effect.

Row | Compound | fluorescence, % of triamterene | outcome
1 | O=CCCc1ccccc1 | 0.0057% | 
2 | CC1=C2[C@H](/C=C(\C)C(=O)O)CC[C@@H](C)[C@H]2CC1 | 0.0034% [at 95.7 µM] | 
3 | Oc1ccccc1F | 0.218% | 
4 | CCOc1ccc(NC(N)=O)cc1 | 0.0019% | 
5 | COc1ccc2nc(NC(=O)Nc3ccccc3)sc2c1 | 1.48% [at 46 µM] | 
6 | CCC/C=C/CO | -0.0001% | 
7 | CN1C(=O)CC(c2ccccc2)C1=O (stereo not given) | -0.0678% [at 46 µM] | 
8 | Cc1ccc(C(C)C)cc1O | -0.0188% | 
9 | Cc1c[nH]c(=S)[nH]c1=O | 0.0682% | 
10 | CC1=NN(c2cc(Cl)c(S(=O)(=O)O)cc2Cl)C(=O)C1N=Nc1ccc(S(=O)(=O)O)cc1 (stereo not given) | -0.0187% | 
11 | CCOc1ccc(OCC)c(Cl)c1 | -0.0258% | 
12 | Cc1ccc([N+](=O)[O-])c(N)c1 | 0.0076% | 
13 | CCCCN1C[C@H](O)[C@@H](O)[C@H](O)[C@H]1CO | -0.0792% [at 46 µM] | 
14 | CN1CCN(C2=Nc3ccccc3Oc3ccc(Cl)cc32)CC1 | 0.0075% [at 18.6 µM] | 
15 | CC(C)O |  | inactive
16 | CN1[C@@H]2CC[C@H]1CC(OC(=O)c1c[nH]c3ccccc13)C2 (stereo not given in full) | -0.294% [at 46 µM] | 
17 | CN1CCC[C@@H]1Cc1c[nH]c2ccc(CCS(=O)(=O)c3ccccc3)cc12 | -0.0473% [at 46 µM] | 
18 | CC1CN(c2ccccc2)NC1=O (stereo not given) | -0.124% | 

Row | Compound | fluorescence, % of triamterene | outcome
19 | CC(C)=CCCC(C)CCOC=O (stereo not given) | -0.0467% | 
20 | CCOC(=O)CS | 0.24% [at 95.7 µM] | 
21 | Cc1cc2c(s1)Nc1ccccc1N=C2N1CCN(C)CC1 | -0.261% [at 46 µM] | 
22 | O=C1CCCCC1C1CCCCC1 (stereo not given) | -0.0555% | 
23 | CCC(=O)c1ccc2c(c1)N(CCCN(C)C)c1ccccc1S2 | 0.156% [at 46 µM] | 
24 | CN(C)CCOc1ccccc1Cc1ccccc1 | -0.12% [at 46 µM] | 
25 | CCOc1ccc(NS(=O)(=O)c2ccc(N)cc2)nn1 | 0.0591% [at 46 µM] | 
26 | Cn1cnc2c(F)c(Nc3ccc(Br)cc3Cl)c(C(=O)NOCCO)cc21 | 0.0283% [at 46 µM] | 
27 | CCCCCCCCCCCCCCCCOP(=O)([O-])OCC[N+](C)(C)C | 0.0132% [at 46 µM] | 
28 | CCN(CCCc1ccccc1)CCCc1ccccc1 | 0.0775% [at 18.6 µM] | 
29 | CCCCCCCCCCCCOCCOS(=O)(=O)O | -0.102% | 
30 | CCNCCO | -0.0086% | 
31 | O=C(CC(=O)C(F)(F)F)c1ccccc1 | -0.0274% [at 95.7 µM] | 
32 | CCCCCCCOC(=O)CCC | -0.0094% | 
33 | O=[N+]([O-])c1nccn1CO[C@@H](CO)[C@H](O)CO | -0.238% [at 46 µM] | 
34 | CCCCNc1ccc(C(=O)OCCN(CC)CC)cc1 | -0.0405% [at 46 µM] | 
35 | C[C@@H]1CN(c2c(F)c(F)c3c(=O)c(C(=O)O)cn(C4CC4)c3c2F)C[C@H](C)N1 | -0.322% [at 46 µM] | 
